Test results: PubChem BioAssay (NCATS)
Active and inactive are the calls of the source. Calls come from the whole dose curve; as a rule, active = well fitted activation curve with a large enough effect; inconclusive = small, poorly fitted or top-dose-only effect; inactive = flat fitted curve, though single readings scatter.

experiment: Confirmation and Secondary Assay for Modulators of Hemoglobin Beta Chain Splicing at IVS2 705 locus (AID 930); settings: HeLa EGFP-705 splicing reporter, GFP fluorescence, 48 h; series mostly up to 46.1 µM
From the text: NIH Chemical Genomics Center [NCGC] NIH Molecular Libraries Screening Centers Network [MLSCN] MLSCN Grant: 1 X01 MH080684-01 PI Name: Dr. Ryszard Kole NCGC Assay Overview: Modulation of Alternative Splicing as Therapy Abnormal splicing is associated with a number of diseases, including cancer and genetic diseases such as cystic fibrosis, muscular dystrophy and beta-thalassemia. Alteration of disease associated splicing patterns provides a promising target for treatment. […] Mutations in the second intron of the b-globin gene at positions 654 or 705 are clinically relevant and cause mis-splicing which results in an out of frame gene product. […] EGFP-705 HeLa Cells as screen system. HeLa cell lines were stably transfected with a construct in which the EGFP (enhanced green fluorescent protein) cDNA was interrupted by the second intron of the beta-globin gene (IVS2-705). The ISV2 intron contains mutations which cause mis-splicing of EGFP and premature termination of EGFP which results in a nonfluorescent protein product. […] Expression of the transgene was driven by the CMV promoter. We concluded that a low molecular weight compound, which restored correct splicing of intron 2 would also generate functional EGFP protein, resulting in a fluorescent signal. Thus, the HeLa cells that express the EGFP-705 construct can be used for validation of splice site specificity of compounds identified in primary screening of the ISV2 654 construct.
NCGC Assay Protocol Summary: Confirmatory Screening. Freshly thawed HeLa EGFP-705 cells were seeded in 5 ul of optimem media (Invitrogen) containing 2 % fetal calf serum (Hyclone) and 1x penicillin/streptomycin (Invitrogen) at a concentration of 500 cells per well in 1536-well plates. Cells were incubated overnight at 37C in 5% CO2. The next day, cells were treated with DMSO, 500 nM antisense ISV2 654 PNA control oligo, or library compound and allowed to grow at 37C in 5% CO2 for 2 days. The PNA oligo blocked the mutation site in the intron and allowed proper (wild type) splicing to occur, resulting in full length EGFP expression and also allowed for optimization of the assay parameters. Plates were read in the Acumen Explorer (TTP Labtech) using 488 nm laser excitation and 500-520 nm emission PMT filter in a 1 x 8 uM capture mode. Fluorescnet objects ranging in size from 5 to 250 uM were measured and the total peak GFP intensity for each well was used for data analysis. Keywords: Thalassemia, beta-thalassemia, beta-globin, EGFP, ISV2 654, ISV2 705, SSO, PNA, antisense, splicing, MLSMR, MLSCN, NIH Roadmap, qHTS, NCGC

Potency, inactive:
CO/N=C(\C(=O)NC1C(=O)N2C(C(=O)OCOC(=O)C(C)(C)C)=C(/C=C\c3scnc3C)CSC12)c1csc(N)n1 (stereo not given)
COC(=O)CC1C(C)(C)C(=O)C2CC3=C(CC[C@]4(C)C3=CC(=O)OC4c3ccoc3)[C@@]1(C)C2=O (stereo not given in full)
COc1cc(C2c3cc4c(cc3C(O[C@@H]3OC5COC(c6cccs6)OC5C(O)C3O)C3COC(=O)C23)OCO4)cc(OC)c1O (stereo not given in full)
CCC(=O)OCC(=O)C1(OC(=O)CC)C(C)CC2C3C(Cl)CC4=CC(=O)C=C[C@@]4(C)C3C(O)C[C@@]21C (stereo not given in full)
CC(C)(O)CCC(O)[C@@](C)(O)C1CC[C@]2(O)C3=CC(=O)C4CC(O)C(O)C[C@]4(C)C3CC[C@]12C (stereo not given in full)
OCC1OC(n2cnc3c(Cl)ncnc32)C(O)C1O (stereo not given)
Cc1cc(=O)c2c(O)cc(O)c(C)c2o1
COc1cc(O)c(C)c(O)c1
C=C[C@](C)(O)CCC1C(=C)CC(O)C2C(C)(C)CCCC12C (stereo not given in full)
CC(=O)/C=C\C1[C@]2(C)CCCC(C)(C)C2CC[C@@]1(C)O (stereo not given in full)
CCC(CCC(C)C1CCC2C3CC=C4CC(O)CC[C@@]4(C)C3CC[C@@]12C)C(C)C (stereo not given in full)
C=CCSCC=C
CC1(C)SC2C(NC(=O)C(NC(=O)N3CCNC3=O)c3ccccc3)C(=O)N2C1C(=O)O (stereo not given)
NC(=O)NCC(N)C(=O)O (stereo not given)
CN(C)C1C(=O)C(C(N)=O)=C(O)[C@@]2(O)C(=O)C3=C(O)c4c(O)ccc(Cl)c4C(O)[C@H]3C[C@@H]12 (stereo not given in full)
C=C1C2CC[C@@]3(C)C(c4ccoc4)OC(=O)C[C@@]13OC1CC(=O)C(C)(C)C(CC(=O)OC)[C@]12C (stereo not given in full)
CC(C)=CCc1c2c(c(O)c3c(=O)c(O)c(-c4ccccc4)oc13)C=CC(C)(C)O2
Nc1ncnc2[nH]c(=O)[nH]c12
CC(=O)Oc1cc(-c2coc3cc(OC(C)=O)c(OC(C)=O)c(OC(C)=O)c3c2=O)cc(OC(C)=O)c1OC(C)=O
CC1C(O)CC2C(C(=O)O)=CO[C@@H](O[C@H]3OC(CO)C(O)C(O)C3O)C21 (stereo not given in full)
COc1cc2cc3c4cc(OC)c(OC)cc4cc[n+]3c(C)c2cc1OC
Nc1nc2c(c(=O)[nH]1)N(C=O)C(CNc1ccc(C(=O)NC(CCC(=O)O)C(=O)O)cc1)CN2 (stereo not given)
CC(N)C(O)c1cccc(O)c1 (stereo not given)
COc1ccc(-c2cc(=O)c3c(O)cc(O[C@H]4OC(COC5OC(C)C(O)C(O)[C@H]5O)C(O)C(O)C4O)cc3o2)cc1O (stereo not given in full)
CCCC(=O)O[C@]1(C(=O)CO)CCC2[C@@H]3CCC4=CC(=O)CC[C@]4(C)C3C(O)C[C@]21C (stereo not given in full)
CC1(C)OC2C[C@](O)(C(N)=O)C[C@H](O)[C@H]2O1 (stereo not given in full)
COc1cc(OC)c2c(=O)c(OC)c(-c3ccc(OC)c(OC)c3)oc2c1
CC(=O)OC1C[C@]2(C)[C@@H](CC(O)C3[C@]4(C)CCC(O)C(C)[C@@H]4CC[C@]32C)/C1=C(/CCC=C(C)C)C(=O)O (stereo not given in full)
COC(=O)CCC(C)C1CCC2C3C(O)C[C@@H]4CC(O)CC[C@@]4(C)C3CC(O)[C@]12C (stereo not given in full)
CC(C)CC(NC(=O)OCC1c2ccccc2-c2ccccc21)C(=O)O (stereo not given)
COc1cccc2c1CCC1CC(=O)CC[C@@]21C (stereo not given in full)
Oc1cc(O)c2c(c1)OC(c1cc(O)c(O)c(O)c1)C(O)C2 (stereo not given)
COc1c2ccoc2nc2c(OC)c(OCC(O)C(C)(C)O)ccc12 (stereo not given)
CCOC(=O)c1c(C)cc(O)c(C=O)c1O
CC(=O)OCC1OC(n2cnc3c(Cl)nc(Cl)nc32)C(OC(C)=O)C1OC(C)=O (stereo not given)
CC(CCC(=O)O)C1CCC2C3C(O)C[C@@H]4CC(O)CC[C@@]4(C)C3CC(O)[C@]12C (stereo not given in full)
C=C1CCC2C(CC2(C)C)C(=C)CC/C1=N/O (stereo not given)
CC(=O)OCC(=O)[C@@]12OC(C)(C)OC1CC1C3CC(F)C4=CC(=O)C=C[C@@]4(C)[C@@]3(F)C(O)C[C@]12C (stereo not given in full)
CC(C)CCCC(C)C1CCC2C3=CC[C@@H]4CC(O)CC[C@@]4(C)C3CC[C@]21C (stereo not given in full)
CC(=O)OC/C=C(\C)CC/C=C(\C)CC/C=C(\C)CC/C=C(\C)CC/C=C(\C)CC/C=C(\C)CC/C=C(\C)CC/C=C(\C)CCC=C(C)C
